This is an account of results in PubChem BioAssay AID1209 (Sanford-Burnham Center for Chemical Genomics, 2008).

The campaign covered roughly 190,000 compounds. About 810 (0.43%) were called active. The list comes from a sample in which actives are over-represented; it also holds similar structures and randomly drawn compounds. A number with no mark means an inactive call. Rule as the data show it: active = inhibition above about 50%; inactive = the rest.

The target in this assay is Mannose-6-phosphate isomerase (Homo sapiens) (UniProt P34949). In words: inhibitors of human PMI, primary screen, biochemical, fluorescence intensity, coupled assay (AID 1209).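 Also: plate controls were DMSO vehicle for no effect and wells lacking substrate for full effect.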 The conditions noted are these: purified PMI enzyme, at 20 µM, hits give high values.
Mannose-6-phosphate isomerase (Homo sapiens), sequence (P34949 whole entry, looked up): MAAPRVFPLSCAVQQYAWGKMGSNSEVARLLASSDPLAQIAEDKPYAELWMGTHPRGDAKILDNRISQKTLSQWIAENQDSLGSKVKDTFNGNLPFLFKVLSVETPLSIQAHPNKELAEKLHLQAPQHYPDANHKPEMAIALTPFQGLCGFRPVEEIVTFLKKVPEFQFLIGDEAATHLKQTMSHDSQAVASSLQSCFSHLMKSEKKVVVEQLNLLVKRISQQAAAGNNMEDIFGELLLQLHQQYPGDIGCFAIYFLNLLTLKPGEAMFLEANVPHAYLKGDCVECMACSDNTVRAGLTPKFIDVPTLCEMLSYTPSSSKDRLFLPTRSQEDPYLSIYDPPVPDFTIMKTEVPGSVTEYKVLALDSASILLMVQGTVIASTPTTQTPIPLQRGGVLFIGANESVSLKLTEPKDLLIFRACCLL
For the molecule `O=C(CCN1CCN(c2ccccc2)CC1)N/N=C/c1ccccc1O`, the inhibition (as a rule, the change of the read-out against control, counted positive when it falls) was -8.5%.
With `N#CCSCC(=O)Nc1ccccc1` the figure was 7.9%.
With `O=C(CN1CCCCC1)NCCNc1ccc(C(F)(F)F)cc1[N+](=O)[O-]` the figure was 3.9%; with `COc1ccc(C(=O)NC(C)c2ccccc2)cc1Br` (stereo not drawn), 3.2%.
Turning to `COc1ccc2c(C)c(Cc3ccccc3)c(=O)oc2c1OC`, the inhibition is 0.7%.
In the case of `Clc1ccccc1-c1nnc2sc(C3COc4ccccc4O3)nn12` (stereo not drawn), the inhibition is 50% (active).
With `COc1ccccc1/C=N/NC(=O)COCC(=O)N/N=C/c1ccccc1OC` the figure was 12.7%; with `CN(C)CCCN(C(=O)COc1ccc(Cl)cc1)c1nc2ccc(F)cc2s1`, -8%.
With `O=c1[nH]c(-c2ccc(F)cc2)nc2c1sc(=S)n2-c1ccccc1` the figure was -0.9%; with `O=C(NNC(=S)Nc1ccccc1)c1cccs1`, -13.9%; with `C/C(=N\NC(=O)c1nn(C)c(C)c1Br)c1ccc(NC(=O)c2ccccc2F)cc1`, -0.9%.
As to `CN(C)c1cccc(C(=O)OCC(=O)Nc2nccs2)c1`, the inhibition is -1.5%.
With `CCOC(=O)N/C(N)=N/c1nc2ccccc2s1` the figure was 3.7%.
With `Cc1cc(C)c(C(=O)COC(=O)Cn2cnnn2)cc1C` the figure was -10.7%; with `CCc1cc(N2CCOCC2)cc2c1[nH]c1ccccc12`, 55.4% (active).
With `Cc1cc(SCC(=O)N/N=C/c2ccc(O)c(O)c2)c(C)cc1Br` the figure was 18%; with `Cc1ccc(NC(=O)Cn2cc(C(F)(F)F)cc(Cl)c2=O)cc1Cl`, 3.2%; with `CC1(C)CC2(CC(c3ccccc3F)c3cc(Cl)c(O)cc3O2)NC(=S)N1` (stereo not drawn), -8.2%.
In the case of `Oc1ccc2ccccc2c1C=Nc1ccc(Cl)cn1`, the inhibition is 56.1% (active).
With `CCO/C=N/c1c(C#N)c2c(c(=S)n1C)COC(C)(C)C2` the figure was 5.8%.
For `Cc1cc(NC(=O)C(C)C)ncc1NC(=O)c1ccccn1`, the inhibition is 0.2%.
With `Cc1ccc(C)c(C(=O)NC2CC(C)(C)NC(C)(C)C2)c1` the figure was 2.7%; with `CS(=O)(=O)N1CCN=C1SCc1ccc([N+](=O)[O-])cc1`, -2.2%; with `O=C(O)CC(=O)Nc1ccccc1C(=O)O`, 0.5%.
With `Cc1c(NC(=O)CCC2CCCCC2)c(=O)n(-c2ccccc2)n1C` the figure was -13.7%; with `COc1ccccc1C(OC(=O)c1cccs1)C(=O)NCc1ccco1` (stereo not drawn), -1.9%.
With `CC(C)N(C(=O)Nc1ccc2nccnc2c1)C(C)C` the figure was 65.4% (active); with `O=C(CSc1ccc(-c2ccccn2)nn1)c1ccc(F)cc1`, 62.5% (active).
On to `CC1CCCN(S(=O)(=O)c2ccccc2[N+](=O)[O-])C1` (stereo not drawn), for which the inhibition is 9.5%.
With `COc1cccc(N2CCN(c3c4c(nc5ncnn35)CCC4)CC2)c1` the figure was -1.8%; with `Fc1ccc(NC(=S)Nc2cccc3cnccc23)cc1`, 10.9%; with `O=[N+]([O-])c1nn(-c2ccc3c(c2)OCCO3)n(O)c1=NC1CCCCC1`, 6%.
With `O=C(NC(=S)Nc1cc(S(=O)(=O)N2CCOCC2)ccc1N1CCOCC1)c1ccco1` the figure was 3.9%.
With `CC(=O)Nc1nc(NC(=O)/C=C/c2ccccc2)n(-c2ccccc2)n1` the figure was -31.3%.
As to `Cc1cccc(NC(=S)NNC(=O)c2csc(C)c2)c1`, the inhibition is -3.7%.
With `CCOCC(=O)Nc1nc2ccc(C)cc2s1` the figure was 110% (active).
With `S=c1[nH]nc(-c2cccnc2)o1` the figure was -18.4%.
As to `CC(C)c1nnc(NC(=O)CSc2ncn[nH]2)s1`, the inhibition is 10.7%.
With `CCOc1ccccc1N1C(=O)CC(Sc2n[nH]c(-c3ccccc3)n2)C1=O` (stereo not drawn) the figure was 36%.
With `Oc1ccc2ccccc2c1C=NC1CCCCC1` the figure was 79.8% (active).
With `O=C1NC(=O)/C(=C/c2ccc(O)cc2)S1` the figure was -8.7%.
As to `Oc1c(C(c2ccccc2)N2CCCCC2)sc2ncnn12` (stereo not drawn), the inhibition was -8.5%.
With `C=CCOc1c(Cl)cc(CNc2ccc(C)c(Cl)c2)cc1OC` the figure was 13.1%.
With `O=C(O)CCCC(=O)Nc1ccc(OCc2nc3ccccc3s2)cc1` the figure was 58.3% (active); with `Oc1ccc2ccccc2c1C=Nc1ccc(N2CCOCC2)cc1`, 35.2%; with `COc1ccc(NC(C)=O)cc1NC(C)C(=O)Nc1ccc(F)c(F)c1F` (stereo not drawn), 13.6%.
With `O=C(CNc1cccc2ccccc12)c1ccc([N+](=O)[O-])cc1` the figure was 25.3%; with `CCOC(=O)c1cnc(/N=C/N(C)C)s1`, 2.3%.
Regarding `CC(NC(=O)Nc1ccc2c(c1)OCO2)C1CCCO1` (stereo not drawn), the inhibition was 0.5%.
With `O=c1[nH]c(=S)[nH]c2sccc12` the figure was -13.4%.
With `Cc1cccc(C(C)C)c1NC(=O)COC(=O)Cc1ccsc1` the figure was 9%.
With `COc1ccc(-c2oc(NC(=O)CSc3nncn3C)c(C#N)c2-c2ccc(OC)cc2)cc1` the figure was 7.6%.
For `CC1CCCCN1Cc1c(O)ccc2c(=O)c(-c3nc4ccccc4s3)c(N)oc12` (stereo not drawn), the inhibition is 58% (active).
With `COc1ccc(C(=O)CNc2ccccc2C#N)cc1` the figure was -2.6%.
With `NC(=O)C1CCN(C(=S)c2ccc(-c3ccc(Br)cc3)o2)CC1` the figure was -10%; with `CCCn1c(SCC(=O)Nc2cc(S(=O)(=O)N3CCOCC3)ccc2OC)n[nH]c1=O`, -2%; with `C/C(=N\NC(=O)c1nn(C)c(C)c1Br)c1cccc(NC(=O)c2ccc(F)cc2)c1`, 50.8% (active).
With `COc1ccc(C(=O)N/N=C(\C)CC(=O)N2CCN(C=O)CC2)cc1` the figure was 5.1%; with `Cc1cc(O)cc(O[C@H]2OC(CO)[C@H](O)[C@@H](O)[C@H]2O)c1` (stereo partly drawn), 1.9%; with `CCOC(=O)c1nn(-c2ccc(F)cc2)c(=O)c2c(N)scc12`, 40.7%.
In the case of `Cc1cc(N2CCOCC2)ccc1/C=C1/SC(=O)NC1=O`, the inhibition was -13.8%.
With `Oc1ccc(CNc2ccccc2F)c2cccnc12` the figure was 45.3%.
With `COc1ccc(CCNC(=O)c2nnn(CC(=O)Nc3cccc(F)c3)c2N)cc1OC` the figure was -0.3%.
